Assay results: PubChem BioAssay AID2315 (National Center for Advancing Translational Sciences (NCATS), 2010)
In all, about 290,000 compounds went through this assay and about 27,000 (9.3%) were called active. No stated cut-off is given here; in the data, active means inhibition mostly above about 28% (no sharp cut-off); inactive means mostly below about 43%. For the sample, actives were picked, then their nearest neighbours and some compounds at random.

Experiment: A qHTS for Small Molecule Inhibitors of Shiga Toxin; further: 0% is about no effect
Conditions: Vero cells, Shiga toxin protein synthesis inhibition reporter; at 38.7 µM, hits give high values
For `COC(c1ccccc1)(c1ccccc1)C(Oc1nc(C)cc(C)n1)C(=O)O` (centres undefined), the inhibition was -2.84% (inactive).
In the case of `CCOc1ccc(CN(C)C(=O)c2ccc(=O)[nH]c2)cc1`, the inhibition is reported as -3.04% (inactive).
In the case of `CCOC(=O)c1ccc(NC(=O)c2cccnc2)cc1`, the inhibition is reported as 53.7% (active).
In the case of `Fc1ccc(-c2ccc(CNCc3ccccn3)o2)cc1Cl`, the inhibition is reported as 2.57% (inactive).
With `COc1cccc(/C=N/Nc2ncc(C(F)(F)F)cc2Cl)c1O` the inhibition was -37.7% (active).
For `COc1cccc(NC(=O)CN(C)C(=O)c2ccccc2CCc2ccccc2)c1`, the inhibition was 16.1% (inactive).
With `COc1ccccc1CNC(=O)C1CCN(S(=O)(=O)c2ccc3c(c2)OCCO3)CC1` the inhibition was -11.4% (inactive).
In the case of `COc1ccccc1CC(=O)Nc1ccc([N+](=O)[O-])cc1OC`, the inhibition is reported as 2.24% (inactive).
For `O=C(/C=C/c1ccco1)Nc1cccc(-c2nc3ccccc3[nH]2)c1`, the inhibition was 157% (active).
In the case of `CCOCCOC(=O)C1=C(C)NC(=O)NC1c1ccc2c(c1)OCO2` (centres undefined), the inhibition is reported as -11.9% (inactive).
In the case of `Cc1nc(Nc2ccccc2F)c2nnn(Cc3ccccc3Cl)c2n1`, the inhibition is reported as -8.68% (inactive).
In the case of `COc1ccc(Br)cc1C(=O)Nc1cccc(C)c1C`, the inhibition is reported as 26.5% (inactive).
With `COc1ccc(-c2c(-c3ccc(OC)cc3O)nc(C)nc2C(F)(F)F)cc1` the inhibition was 2.92% (inactive).
With `COc1ccc(CCNC(=O)CCCCCNC(=O)N2CCn3c2nc2ccccc23)cc1OC` the inhibition was 4.93% (inactive).
With `O=C(N/N=C\c1cccc(Br)c1)c1ccccc1-n1cccc1` the inhibition was 14.5% (inactive).
With `O=C(NCCCN1CCOCC1)C1CCCN(S(=O)(=O)N2CCCCC2)C1` (centres undefined) the inhibition was -9.17% (inactive).
In the case of `Cc1ccc2c(C)c(C(=O)N(C)CCC3CCCCO3)oc2c1C` (centres undefined), the inhibition is reported as 55.6% (inactive).
In the case of `Cn1c(NC(=O)c2ccc3c(c2)OCO3)cc(=O)n(C)c1=O`, the inhibition is reported as -7.32% (inactive).
With `CCn1c(Cc2cccs2)nnc1SCC(=O)c1ccc(C)cc1` the inhibition was 41.4% (active).
For `O=C(NCC(=O)N1CCN(c2ncc(C(F)(F)F)cc2Cl)CC1)c1ccc(Br)o1`, the inhibition was -3.85% (inactive).
With `COC(=O)Cc1ccc(NC(=S)NCc2ccccc2)cc1` the inhibition was -2.18% (inactive).
For `CCc1ccc2c(c1)C1(NN=C(c3ccccc3)S1)C(=O)N2` (centres undefined), the inhibition was 105% (active).
In the case of `COc1ccccc1-c1nc(C#N)c(N2CCC(C(N)=O)CC2)o1`, the inhibition is reported as -15% (inactive).
For `CCN(CC)S(=O)(=O)c1ccc(N2CC(C(=O)NCc3cccnc3)CC2=O)cc1` (centres undefined), the inhibition was -5.91% (inactive).
With `CCn1cc(S(=O)(=O)c2cccc(C)c2)c(=O)c2cc(F)c(N3CCN(C)CC3)cc21` the inhibition was 4.57% (inactive).
For `COc1ccc(C(=O)COC(=O)Cn2cnc3c2c(=O)n(C)c(=O)n3C)c(OC)c1`, the inhibition was -5.14% (inactive).
For `O=C(Cc1ccc(Br)cc1)NCCN1CCOCC1`, the inhibition was -10.9% (inactive).
In the case of `O=C(Nc1cccc(Cl)c1)OCc1ccccn1`, the inhibition is reported as 98% (active).
With `COc1ccc(S(=O)(=O)NC(C)c2ccccc2)cc1C(=O)N1CCCCC1` (centres undefined) the inhibition was -7.47% (inactive).
With `O=C(O)c1cc(S(=O)(=O)N(Cc2ccccc2)c2cccc(C(F)(F)F)c2)ccc1Cl` the inhibition was -2.31% (inactive).
For `COc1ccc(C2CC(c3cccs3)=NN2c2nc(C)c(C(C)=O)s2)cc1OC` (centres undefined), the inhibition was 15.6% (inactive).
In the case of `COc1ccc(/C(O)=C2/C(=O)C(=O)N(c3nc(C)c(C)s3)C2c2ccco2)cc1` (centres undefined), the inhibition is reported as 30.6% (inactive).
For `NS(=O)(=O)c1ccc(CCNC(=O)c2ccc(Cl)cc2[N+](=O)[O-])cc1`, the inhibition was 12.8% (inactive).
With `c1ccc(CSc2nnc(-c3ccco3)n2Cc2ccccc2)cc1` the inhibition was 94.3% (active).
In the case of `Cc1cccc(CNS(=O)(=O)c2ccc(-c3cnc(C4CC4)o3)cc2)c1`, the inhibition is reported as 13.9% (inactive).
With `Cc1cccc(C(=O)N2CCc3c([nH]c4ccccc34)C2CC(C)C)n1` (centres undefined) the inhibition was 52.7% (active).
With `CCC1CCCCN1C(=O)CSc1nc(C)cc(C)n1` (centres undefined) the inhibition was -8.51% (inactive).
For `CC(C)c1ccc(NC(=O)C2CCCN(S(=O)(=O)c3cccnc3)C2)cc1` (centres undefined), the inhibition was -4.38% (inactive).
For `Cc1cccc(NC(=O)c2ccc(COc3ccccc3[N+](=O)[O-])o2)n1`, the inhibition was 32.9% (inactive).
In the case of `CCn1cc(CN2CCC(n3nccc3NC(=O)CCCc3ccccc3)CC2)c(C)n1`, the inhibition is reported as -4.01% (inactive).
In the case of `CCCCSCCCNC(=O)C1CCC(CNS(=O)(=O)c2ccc(NC(C)=O)cc2)CC1` (centres undefined), the inhibition is reported as -4.92% (inactive).
In the case of `O=C(Nc1cc(C(F)(F)F)ccc1Cl)c1cc(C2CC2)on1`, the inhibition is reported as -4.26% (inactive).
For `COc1ccc(N(CC(=O)NCc2ccc(F)cc2)C(=O)CCC(=O)Nc2nccs2)cc1`, the inhibition was -15.4% (inactive).
In the case of `O=C(CC(NC(=O)c1ccccc1)c1ccccc1)Nc1ccc(F)c(F)c1` (centres undefined), the inhibition is reported as 12.4% (inactive).
With `O=C(Nc1ccc(Cl)cn1)Nc1cccs1` the inhibition was 65.7% (active).
For `c1ccc(-c2nccc(-c3ccc(-n4cnc5ccccc54)cc3)n2)nc1`, the inhibition was -13.3% (inactive).
In the case of `COc1cccc(C2CC(c3cccs3)=NN2C(=O)CSC2=NCCS2)c1OC` (centres undefined), the inhibition is reported as -5.1% (inactive).
With `CCN(CC)CCN(C(=O)c1ccc(N2C(=O)CCC2=O)cc1)c1nc2cc3c(cc2s1)OCO3` the inhibition was 29.6% (inactive).
In the case of `O=C(CCCCCn1c(=S)[nH]c2cc3c(cc2c1=O)OCO3)N1CCN(c2ccc(F)cc2)CC1`, the inhibition is reported as -1.92% (inactive).
In the case of `Cc1cccc(N(C)C(=O)CN2C(=O)COc3ccc(S(=O)(=O)N4CCCCCC4)cc32)c1`, the inhibition is reported as 4.44% (inactive).
In the case of `NC(=O)COc1ccc(NC(=O)c2ccccc2-c2ccccc2)cc1`, the inhibition is reported as -16.2% (inactive).
In the case of `COc1cc(C2CC(=O)c3cnc(NC(C)=O)nc3C2)cc(OC)c1OC` (centres undefined), the inhibition is reported as 21.5% (inactive).
With `CC(C)(C)C1C/C(=C/c2ccco2)C(=O)/C(=C/c2ccco2)C1` (centres undefined) the inhibition was 46.5% (active).
In the case of `COc1ccc(/C=C/C(=O)c2cc(Br)ccc(=O)c2O)cc1`, the inhibition is reported as 7.73% (inactive).
For `Cc1ccc(-c2nnc(-c3ccc(NC(=O)c4cccs4)cc3)o2)cc1`, the inhibition was -3.6% (inactive).
With `CCOC(=O)CSc1nc2ccc(C)cc2n2cnnc12` the inhibition was 9.64% (inactive).
For `CCOC(=O)N1CCN(C(=O)COCc2cc(-c3ccc4c(c3)OCO4)on2)CC1`, the inhibition was -7.65% (inactive).
For `O=C(c1cccc(Br)c1)N1CCN(C2=NS(=O)(=O)c3ccccc32)CC1`, the inhibition was -5.51% (inactive).
In the case of `O=C(c1ccc2c(c1)N(Cc1ccc(F)cc1)C(=O)c1ccccc1S2(=O)=O)N1CCN(c2ccccn2)CC1`, the inhibition is reported as -2.78% (inactive).
For `OCCCN1c2ccccc2Nc2nnc(-c3ccccc3)cc21`, the inhibition was 57.2% (active).
In the case of `CCC(=O)NC(=S)Nc1ccc(NC(=O)c2ccco2)c(Cl)c1`, the inhibition is reported as 46.1% (inactive).
In the case of `COC(=O)c1cn(C(=O)c2ccc(Cl)cc2)c2ccccc12`, the inhibition is reported as 10.5% (inactive).
In the case of `COc1ccc(S(=O)(=O)n2cnc3ccccc32)c(C)c1`, the inhibition is reported as -9.95% (inactive).
For `COCCNc1ccc(-c2n[nH]c(=O)c3ccccc23)cc1[N+](=O)[O-]`, the inhibition was -2.3% (inactive).
In the case of `O=C(NCCCn1ccnc1)c1cc(-c2ccccc2)on1`, the inhibition is reported as 146% (active).
In the case of `Cc1c(/C=N\NC(=O)c2cc3ccccc3o2)c2ccccc2n1C`, the inhibition is reported as 33.2% (inactive).
In the case of `COc1ccccc1CC(=O)Nc1ccc(S(=O)(=O)N2CCCC2)cc1`, the inhibition is reported as -2.78% (inactive).
In the case of `CC(=O)Nc1c2c(nn1-c1ccc(C)cc1C)CS(=O)C2` (centres undefined), the inhibition is reported as -1.19% (inactive).
For `O=C(CCC(=O)n1ncc2ccccc21)NCc1ccccc1Cl`, the inhibition was -2.08% (inactive).
In the case of `C=CCN(C(=O)Nc1ccc2c(c1)nc(C)n2C)c1ccccc1`, the inhibition is reported as 46.7% (active).
With `COc1ccc(OCC(=O)NNC(=O)c2cccc(C)c2)cc1` the inhibition was -7.72% (inactive).
In the case of `CC1CN(C(=O)CCC(=O)NCCCN2CCC(Cc3ccccc3)CC2)c2cc(Cl)ccc2O1` (centres undefined), the inhibition is reported as -10.8% (inactive).
For `O=C(NCCOc1ccccc1)c1ccccc1`, the inhibition was 42.2% (inactive).
For `COc1ccc(CCNS(=O)(=O)c2cc3c(cc2C)NC(=O)CO3)cc1OC`, the inhibition was 14.5% (inactive).
For `CCn1c2ccc(F)cc2c2nnc(SCCN3CCOCC3)nc21`, the inhibition was -3.64% (inactive).
In the case of `Cc1ccc(CN(CC(=O)NCC2CCCO2)S(=O)(=O)c2ccc(C)cc2)cc1` (centres undefined), the inhibition is reported as -7.48% (inactive).
With `O=C(C1CCN(Cc2ccc(Cl)cc2)CC1)N1CCN(Cc2ccc3c(c2)OCO3)CC1` the inhibition was -7.69% (inactive).
With `COc1ccc(S(=O)(=O)Nc2ccc(O)c(Sc3nc4ccccc4s3)c2)cc1` the inhibition was -14.7% (inactive).
For `COc1ccc(C(=O)NC(=S)Nc2ccc(N3CCCC3)cc2)cc1OC`, the inhibition was 11.5% (inactive).
For `Cc1cc(-c2n[nH]c(=S)n2/N=C/C(Br)=C/c2ccccc2)n[nH]1`, the inhibition was 91.5% (active).
In the case of `COc1ccc(C(=O)Nc2ccccc2C(=O)N/N=C/c2ccc(O)c(OC)c2)cc1`, the inhibition is reported as -21.6% (inactive).
With `Cc1cc(C)cc(N(CC(=O)NC2CCCC2)C(=O)CCC(=O)Nc2cc(C)on2)c1` the inhibition was -3.5% (inactive).
In the case of `O=C(O)c1cccc2c1C(=O)N(C1CCCC1)C2`, the inhibition is reported as -4.27% (inactive).
For `O=[N+]([O-])c1cccc(C2=NCCS2)c1`, the inhibition was 8.55% (inactive).
For `O=C(Nc1nnc(SCc2ccccc2)s1)c1ccco1`, the inhibition was 55.6% (inactive).
With `COc1ccc(/C(C)=N/N2CCOCC2)c(O)c1` the inhibition was 47.1% (active).
With `C=C1CCN(C(CC(C)C)C(=O)N2CCOCC2)S(=O)(=O)c2ccccc21` (centres undefined) the inhibition was -4.26% (inactive).
With `COc1ccc(NS(=O)(=O)c2cc(C(=O)Nc3ccccc3C(=O)O)ccc2C)cc1` the inhibition was -9.69% (inactive).
For `CSc1ncccc1C(=O)Nc1nc2ccc(F)cc2s1`, the inhibition was 138% (active).
For `CCOc1ccc(N/C=C/C(=O)c2ccccc2)cc1`, the inhibition was 69.8% (active).
With `O=C(c1ccccc1F)N(Cc1ccccc1)Cc1ccccc1` the inhibition was 18% (inactive).
For `Cc1ccc(S(=O)(=O)N2CCN(c3ccccc3)CC2)cc1C`, the inhibition was -9.21% (inactive).
For `COc1ccc(CNC(=O)c2nnn(CC(=O)Nc3cc(C)cc(C)c3)c2N)cc1`, the inhibition was -9.11% (inactive).
In the case of `O=C(NCc1ccccc1Cl)C1CCCO1` (centres undefined), the inhibition is reported as 19.8% (inactive).
